From PubChem BioAssay (NCI)
Compounds without any hit were thinned out: in the full panel of roughly 83,000, 20% have a hit.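 Step 1: grow cells in 96-well plates. Step 2: add test compound at a single concentration. Step 3: incubate 48 h. Step 4: record percent growth.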 The source made the active and inactive calls. The calls were made as follows: active = growth percent below 10; inactive = the rest.

Columns and labels:
Test in all cases: NCI-60 one-dose screen, 48 h (100 = growth as untreated, 0 = no growth, -100 = all killed)
Conditions in all cases: 10 µM unless noted
T-47D breast = tested on: T-47D breast
BT-549 breast = tested on: BT-549 breast
MDA-MB-435 melanoma = tested on: MDA-MB-435 melanoma
SW-620 colon = tested on: SW-620 colon
MCF7 breast = tested on: MCF7 breast
HCT-116 colon = tested on: HCT-116 colon
HCC-2998 colon = tested on: HCC-2998 colon
KM12 colon = tested on: KM12 colon

Measured: growth

CC(C)=CCC[C@](C)(O)[C@H]1CC[C@]2(C)[C@@H]1CC[C@@H]1[C@@]3(C)CC/C(=N/O)C(C)(C)[C@@H]3CC[C@]12C
inactive: MCF7 breast 10% [100 µM] | HCC-2998 colon 10.9% [100 µM] | KM12 colon 15.8% [100 µM]
active: T-47D breast 7.5% [100 µM] | BT-549 breast 1.19% [100 µM] | MDA-MB-435 melanoma 5.38% [100 µM] | SW-620 colon -48% [100 µM] | HCT-116 colon -9.52% [100 µM]

COc1cc2c(cc1OCCCCCOc1ccc(-n3c(C)nc4ccccc4c3=O)cc1)N=C[C@@H]1CCCN1C2=O
active: T-47D breast -7.89% | BT-549 breast -89.2% | MDA-MB-435 melanoma -58.1% | SW-620 colon -13.8% | MCF7 breast -53.6% | HCT-116 colon 0.749% | HCC-2998 colon -61.7% | KM12 colon -45.7%

CCOc1ccc(S(=O)(=O)Nc2ccc3c(c2)N(S(=O)(=O)CC)CCC3)cc1
inactive: T-47D breast 68.1% | BT-549 breast 95.2% | MDA-MB-435 melanoma 78.8% | SW-620 colon 68.3% | MCF7 breast 44.9% | HCT-116 colon 90.8% | HCC-2998 colon 78.2% | KM12 colon 77%

Nc1cc(NN=C(c2ccc(O)cc2)c2ccc(O)cc2)c([N+](=O)[O-])cc1[N+](=O)[O-]
inactive: BT-549 breast 102% | MDA-MB-435 melanoma 96.5% | SW-620 colon 101% | KM12 colon 71.5%
active: T-47D breast -55.9% | MCF7 breast -60.5% | HCT-116 colon -61.8% | HCC-2998 colon -97.6%

NS(=O)(=O)c1ccc(CCN2C(=O)/C(=C\c3ccccc3)C=C2c2ccc(Cl)cc2)cc1
inactive: T-47D breast 88.9% | BT-549 breast 96.4% | MDA-MB-435 melanoma 99.8% | SW-620 colon 99.2% | MCF7 breast 81.2% | HCT-116 colon 96.5% | HCC-2998 colon 105% | KM12 colon 99%

C=C(CC(=O)OC)C(C)=O
inactive: T-47D breast 108% | BT-549 breast 127% | MDA-MB-435 melanoma 116% | SW-620 colon 102% | MCF7 breast 111% | HCT-116 colon 116% | HCC-2998 colon 112% | KM12 colon 102%

Clc1ccc(N2CCN(CCCN3CCN(c4cccc(Cl)c4)CC3)CC2)cc1
inactive: T-47D breast 40.2% | BT-549 breast 29.4% | MDA-MB-435 melanoma 62.4% | SW-620 colon 66.5% | MCF7 breast 44.6% | HCT-116 colon 36.6% | HCC-2998 colon 66.8% | KM12 colon 59.5%

C[n+]1c2ccccc2nc2c(N)cc(N)cc21
inactive: T-47D breast 54.2% | BT-549 breast 46% | MDA-MB-435 melanoma 126% | SW-620 colon 87.1% | MCF7 breast 82.7% | HCT-116 colon 78.2% | HCC-2998 colon 92.4% | KM12 colon 63.8%

Cc1ncc(C(=O)Nc2ccc(CN3CCN(C)CC3)c(C(F)(F)F)c2)cc1C#Cc1c(N)ncc2ccc(C#N)cc12
inactive: T-47D breast 48.9% | BT-549 breast 51.4% | SW-620 colon 34.1% | MCF7 breast 29.5% | HCT-116 colon 14.5% | HCC-2998 colon 58.4%
active: MDA-MB-435 melanoma 7.01% | KM12 colon 9.43%

COc1ccc(C2CC(c3ccc4ccccc4c3)=NN2c2nc(O)c(C3=c4cc(OC)ccc4=NC3=O)s2)cc1 (configuration not stated)
active: T-47D breast -72.7% | BT-549 breast -19.8% | MDA-MB-435 melanoma -59.5% | SW-620 colon -42% | MCF7 breast -29.4% | HCT-116 colon -64.5% | HCC-2998 colon -70.4% | KM12 colon -70.3%

C#CC(OC(=O)N(C)C)(c1ccccc1)c1ccc(F)cc1 (configuration not stated)
inactive: T-47D breast 100% | BT-549 breast 111% | MDA-MB-435 melanoma 120% | SW-620 colon 107% | MCF7 breast 113% | HCT-116 colon 105% | HCC-2998 colon 86.3% | KM12 colon 107%

Cc1ccccc1OC(=O)c1cccc(Cl)c1
inactive: T-47D breast 142% | BT-549 breast 107% | MDA-MB-435 melanoma 113% | SW-620 colon 101% | MCF7 breast 108% | HCT-116 colon 103% | HCC-2998 colon 99.8% | KM12 colon 101%

CCOC(=O)c1nn(C2CCCCO2)c2ccc(NC(=O)Cn3nnc4ccccc43)cc12 (configuration not stated)
inactive: T-47D breast 85.5% | BT-549 breast 96% | MDA-MB-435 melanoma 110% | SW-620 colon 105% | MCF7 breast 99.5% | HCT-116 colon 88.6% | HCC-2998 colon 111% | KM12 colon 104%

O=C(Nc1ccc(CN2CCOCC2)c(C(F)(F)F)c1)c1nc2ccc3[nH]ncc3c2c2c1CCCC2
inactive: T-47D breast 62.6% | BT-549 breast 136% | MDA-MB-435 melanoma 96.6% | SW-620 colon 99.4% | MCF7 breast 83.1% | HCT-116 colon 79.4% | HCC-2998 colon 116% | KM12 colon 83.9%

CNC(=O)c1cc(Oc2cccc3nc(NC(=O)Nc4cc(C(F)(F)F)cc(C(F)(F)F)c4)ccc23)ccn1
inactive: T-47D breast 15.5% | BT-549 breast 46.1% | MDA-MB-435 melanoma 40.2% | SW-620 colon 63.8% | MCF7 breast 50.4% | HCT-116 colon 36.7% | HCC-2998 colon 79.7% | KM12 colon 53.8%

O=[N+]([O-])c1cc([N+](=O)[O-])c(NN=C(c2ccc(O)cc2)c2ccc(O)cc2)cc1Cl
active: T-47D breast -50.4% | BT-549 breast -11.6% | MDA-MB-435 melanoma -62.1% | SW-620 colon -75% | MCF7 breast -65.4% | HCT-116 colon -91.1% | HCC-2998 colon -93.5% | KM12 colon -77.7%

O=C(N/N=C/c1c(Cl)cccc1Cl)c1cccc(Nc2ccnc(C(F)(F)F)c2)c1
inactive: T-47D breast 37% | BT-549 breast 90.8% | MDA-MB-435 melanoma 78.9% | SW-620 colon 99% | MCF7 breast 66.1% | HCT-116 colon 77.2% | HCC-2998 colon 89.1% | KM12 colon 108%

O=C(O)c1cc([N+](=O)[O-])ccc1Br
inactive: T-47D breast 101% | BT-549 breast 91.5% | MDA-MB-435 melanoma 98.5% | SW-620 colon 104% | MCF7 breast 95.8% | HCT-116 colon 99.5% | HCC-2998 colon 104% | KM12 colon 101%

COc1ccc(CC(C#N)c2ccc(Cl)cc2)cc1 (configuration not stated)
inactive: T-47D breast 98.2% | BT-549 breast 74.9% | SW-620 colon 49% | MCF7 breast 75% | HCT-116 colon 72.4% | HCC-2998 colon 61.6% | KM12 colon 32.6%
active: MDA-MB-435 melanoma 0.297%

COc1cc(OC)c(/C=C/C(=O)c2c(N)cc(OC)cc2OC)c(OC)c1
inactive: T-47D breast 49.9% | BT-549 breast 19.3% | SW-620 colon 15% | MCF7 breast 25% | HCT-116 colon 14.8% | HCC-2998 colon 29.4% | KM12 colon 11.5%
active: MDA-MB-435 melanoma -27.3%

Cc1cnc(N)nc1OCC(C)(C)CNC(=O)c1cccc(-c2ccc(S(=O)(=O)Nc3ccc4c(c3)N(C(=O)C3CC3)CCC4)cc2)c1
inactive: T-47D breast 20% | BT-549 breast 78% | MDA-MB-435 melanoma 50.4% | SW-620 colon 73.9% | MCF7 breast 43.6% | HCT-116 colon 61.3% | HCC-2998 colon 72.6% | KM12 colon 61.8%

Cn1cc(-c2noc(C(=O)c3cn(C)c4ncccc34)n2)c2ccccc21
inactive: T-47D breast 46% | BT-549 breast 98.3% | MDA-MB-435 melanoma 72.9% | SW-620 colon 95.5% | MCF7 breast 34.8% | HCT-116 colon 98.7% | HCC-2998 colon 90.6% | KM12 colon 52%

COc1cc(-c2cc(-c3ccc(Nc4ncnc5cc(Cl)ccc45)cc3)nc(N3CCCCC3)n2)cc(OC)c1OC
inactive: T-47D breast 91.3% | BT-549 breast 84% | MDA-MB-435 melanoma 106% | SW-620 colon 97.7% | MCF7 breast 86.6% | HCT-116 colon 103% | HCC-2998 colon 114% | KM12 colon 97.8%

COc1ccccc1S(=O)Nc1ccccc1 (configuration not stated)
inactive: T-47D breast 107% | BT-549 breast 108% | MDA-MB-435 melanoma 97.6% | SW-620 colon 72% | MCF7 breast 95.1% | HCT-116 colon 115% | HCC-2998 colon 107% | KM12 colon 106%

C=C(C)[C@@H]1CC[C@]2(C(=O)N3CCN(C)CC3)CC[C@]3(C)[C@H](CC[C@@H]4[C@@]5(C)C/C(=C/c6ccncc6)[C@H](O)C(C)(C)[C@@H]5CC[C@]43C)[C@@H]12
inactive: T-47D breast 10.8% [100 µM]
active: BT-549 breast -43% [100 µM] | MDA-MB-435 melanoma -39.7% [100 µM] | SW-620 colon -55.4% [100 µM] | MCF7 breast -60.6% [100 µM] | HCT-116 colon -79.3% [100 µM] | HCC-2998 colon -80.7% [100 µM] | KM12 colon -80.4% [100 µM]

O=C1COCCN1c1ccc(Nc2nc(Cl)nc(N3CCOCC3)n2)cc1
inactive: T-47D breast 88.5% | BT-549 breast 97.1% | MDA-MB-435 melanoma 99.5% | SW-620 colon 105% | MCF7 breast 85.5% | HCT-116 colon 101% | HCC-2998 colon 89.1% | KM12 colon 93.8%

CC(C)OC(=O)Nc1cc(F)c(F)cc1F
inactive: T-47D breast 104% | BT-549 breast 104% | MDA-MB-435 melanoma 103% | SW-620 colon 99.2% | MCF7 breast 94.3% | HCT-116 colon 110% | HCC-2998 colon 101% | KM12 colon 101%

Cc1cccc(C[C@H](NC(=O)Nc2ccc(Cl)cc2F)C(=O)N[C@@H]2C(=O)N3C[C@H](O)C[C@H]3C(=O)N3CCN(C)C[C@H]3C(=O)N[C@@H](C)C(=O)N3C[C@H](C)C[C@H]3C(=O)O[C@H]2C)c1
active: HCT-116 colon 9.83%
inactive: T-47D breast 21.5% | BT-549 breast 17.2% | MDA-MB-435 melanoma 22.1% | SW-620 colon 42.4% | MCF7 breast 23% | HCC-2998 colon 34.5% | KM12 colon 40.5%

c1ccc2c(c1)CN(CCCN1CCOCC1)C2
inactive: T-47D breast 101% | BT-549 breast 121% | MDA-MB-435 melanoma 98.2% | SW-620 colon 107% | MCF7 breast 94.6% | HCT-116 colon 97.9% | HCC-2998 colon 98.6% | KM12 colon 102%
